Measurements as given in PMC7862700, “An all-to-all approach to the identification of sequence-specific readers for epigenetic DNA modifications on cytosine”.

What was measured:
Experiment in all cases: DAPPL (digital affinity profiling via proximity ligation, sequencing); 10 mM Tris-HCl pH 7.5, 50 mM NaCl, 1 mM DTT, 4% glycerol, room temperature, 30 min; GST-TFs on glutathione beads, 16-mer random dsDNA library, 0.1% formaldehyde crosslink after washing; high values mean tight binding
Details in all cases: protein: recombinant; tags: N-terminal GST; dsDNA, one strand shown
ERF = biological target: T1, ERF (Homo sapiens, UniProt P50548 1-548)
T1 sequence: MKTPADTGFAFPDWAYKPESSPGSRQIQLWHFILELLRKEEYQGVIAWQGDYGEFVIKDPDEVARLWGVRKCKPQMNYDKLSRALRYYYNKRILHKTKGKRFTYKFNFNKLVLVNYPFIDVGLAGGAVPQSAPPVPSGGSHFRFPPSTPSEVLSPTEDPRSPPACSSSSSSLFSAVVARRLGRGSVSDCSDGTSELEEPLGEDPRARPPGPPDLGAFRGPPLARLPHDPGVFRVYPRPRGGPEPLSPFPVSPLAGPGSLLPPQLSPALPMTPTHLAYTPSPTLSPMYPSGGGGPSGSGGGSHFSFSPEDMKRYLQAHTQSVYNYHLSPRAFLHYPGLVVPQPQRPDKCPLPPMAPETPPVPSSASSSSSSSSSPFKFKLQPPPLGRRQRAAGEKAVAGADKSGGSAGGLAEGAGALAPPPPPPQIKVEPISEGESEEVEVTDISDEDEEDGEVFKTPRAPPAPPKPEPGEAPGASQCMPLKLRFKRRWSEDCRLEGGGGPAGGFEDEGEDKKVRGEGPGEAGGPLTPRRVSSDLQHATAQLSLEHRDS
Procedure, shortened: (§1)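 Binding signal is each hexamer's read frequency for a factor divided by its frequency in the tag-only sample. The factors were GST-fused human transcription factors from yeast, captured on glutathione beads, DNA-barcoded and pooled with that sample. Pools were incubated with 200 nmole of a random double-stranded 16-mer DNA library in Tris/NaCl/DTT/glycerol buffer at room temperature for 30 min, then washed, crosslinked with 0.1% formaldehyde, proximity-ligated with BsaI/T4 ligase (1 h, 37 °C), PCR-amplified and sequenced on an Illumina NextSeq500.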

ETV3L = biological target: T2, ETV3L (Homo sapiens, UniProt Q6ZN32 1-361)
T2 sequence: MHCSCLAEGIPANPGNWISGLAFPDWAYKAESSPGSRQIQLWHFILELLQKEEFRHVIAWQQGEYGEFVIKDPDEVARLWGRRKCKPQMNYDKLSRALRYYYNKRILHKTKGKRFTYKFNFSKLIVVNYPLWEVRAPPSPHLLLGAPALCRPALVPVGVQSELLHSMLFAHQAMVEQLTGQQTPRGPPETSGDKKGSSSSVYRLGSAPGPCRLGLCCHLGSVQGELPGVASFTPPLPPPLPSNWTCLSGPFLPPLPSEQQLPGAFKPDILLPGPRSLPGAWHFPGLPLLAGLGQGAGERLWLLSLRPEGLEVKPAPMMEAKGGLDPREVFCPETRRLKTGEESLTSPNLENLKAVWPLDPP
Procedure, shortened: as §1

ETS2 = biological target: T3, ETS2 (Homo sapiens, UniProt P15036 1-469)
T3 sequence: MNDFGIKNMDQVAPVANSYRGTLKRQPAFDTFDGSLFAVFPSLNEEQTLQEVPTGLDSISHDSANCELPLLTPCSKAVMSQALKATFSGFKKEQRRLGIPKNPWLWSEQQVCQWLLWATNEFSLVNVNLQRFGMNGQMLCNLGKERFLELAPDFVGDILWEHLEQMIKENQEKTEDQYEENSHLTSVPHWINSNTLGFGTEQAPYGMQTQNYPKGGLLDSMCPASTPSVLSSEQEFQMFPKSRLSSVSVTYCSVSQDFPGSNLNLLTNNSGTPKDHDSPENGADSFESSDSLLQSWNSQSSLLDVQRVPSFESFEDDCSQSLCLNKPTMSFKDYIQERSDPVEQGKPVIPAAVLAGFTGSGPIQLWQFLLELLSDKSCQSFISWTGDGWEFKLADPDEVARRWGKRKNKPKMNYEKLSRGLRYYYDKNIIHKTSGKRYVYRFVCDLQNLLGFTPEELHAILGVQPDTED
Procedure, shortened: as §1

SPDEF = biological target: T4, SPDEF (Homo sapiens, UniProt O95238 1-335)
T4 sequence: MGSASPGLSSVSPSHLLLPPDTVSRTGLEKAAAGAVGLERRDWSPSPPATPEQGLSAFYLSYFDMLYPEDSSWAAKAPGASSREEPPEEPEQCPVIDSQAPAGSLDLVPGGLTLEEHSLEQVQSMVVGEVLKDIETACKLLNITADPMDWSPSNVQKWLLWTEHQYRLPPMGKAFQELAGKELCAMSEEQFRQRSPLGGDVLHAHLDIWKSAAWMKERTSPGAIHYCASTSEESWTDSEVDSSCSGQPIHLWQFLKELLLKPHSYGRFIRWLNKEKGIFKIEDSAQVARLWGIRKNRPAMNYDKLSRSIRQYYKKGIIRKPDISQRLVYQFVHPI
Procedure, shortened: as §1

ETV7 = biological target: T5, ETV7 (Homo sapiens, UniProt Q9Y603 1-341)
T5 sequence: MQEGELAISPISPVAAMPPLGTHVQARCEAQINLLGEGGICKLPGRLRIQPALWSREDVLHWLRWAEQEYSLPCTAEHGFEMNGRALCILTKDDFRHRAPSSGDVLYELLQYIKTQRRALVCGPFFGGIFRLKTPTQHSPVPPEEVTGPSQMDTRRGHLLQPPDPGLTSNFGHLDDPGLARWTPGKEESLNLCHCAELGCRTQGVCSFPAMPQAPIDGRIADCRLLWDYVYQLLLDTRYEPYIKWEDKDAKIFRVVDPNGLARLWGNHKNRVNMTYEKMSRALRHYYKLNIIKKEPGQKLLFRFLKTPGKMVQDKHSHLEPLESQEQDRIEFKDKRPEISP
Procedure, shortened: as §1

ELF5 = biological target: T6, ELF5 (Homo sapiens, UniProt Q9UKW6-2 1-255)
T6 sequence: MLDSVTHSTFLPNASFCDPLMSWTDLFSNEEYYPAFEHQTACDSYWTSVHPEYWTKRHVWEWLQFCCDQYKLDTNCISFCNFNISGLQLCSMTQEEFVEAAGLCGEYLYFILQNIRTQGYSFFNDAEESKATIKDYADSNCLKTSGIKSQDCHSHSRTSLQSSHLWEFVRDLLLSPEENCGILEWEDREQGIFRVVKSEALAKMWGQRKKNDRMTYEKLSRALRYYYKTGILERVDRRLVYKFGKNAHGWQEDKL
Procedure, shortened: as §1

ETV3 = biological target: T7, ETV3 (Homo sapiens, UniProt P41162-2 1-143)
T7 sequence: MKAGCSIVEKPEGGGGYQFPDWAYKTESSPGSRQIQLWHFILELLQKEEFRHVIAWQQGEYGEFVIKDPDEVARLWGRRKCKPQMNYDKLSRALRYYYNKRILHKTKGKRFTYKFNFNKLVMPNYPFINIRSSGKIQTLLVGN
Procedure, shortened: as §1

ETV6 = ETV6 (Homo sapiens, UniProt P41212 1-452)
Procedure, shortened: as §1

Sequence of ETV6 (P41212 whole entry): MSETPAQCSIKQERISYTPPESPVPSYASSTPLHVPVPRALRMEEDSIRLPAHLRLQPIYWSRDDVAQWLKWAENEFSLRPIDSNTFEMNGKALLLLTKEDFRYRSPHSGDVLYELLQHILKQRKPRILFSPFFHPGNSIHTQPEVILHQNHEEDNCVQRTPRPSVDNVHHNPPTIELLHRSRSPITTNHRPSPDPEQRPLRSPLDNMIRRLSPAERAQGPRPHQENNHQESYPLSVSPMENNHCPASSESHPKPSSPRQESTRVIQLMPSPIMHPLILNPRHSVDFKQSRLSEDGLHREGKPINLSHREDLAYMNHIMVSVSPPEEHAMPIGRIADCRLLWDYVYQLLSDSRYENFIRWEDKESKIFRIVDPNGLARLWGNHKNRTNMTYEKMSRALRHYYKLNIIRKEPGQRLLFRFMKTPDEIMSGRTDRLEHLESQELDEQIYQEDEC

TCTGTC
binding signal (ERF): 1.31 fold enrichment (6-mer frequency, TF over GST control) | binding signal (ETV3L): 1.19 fold enrichment (6-mer frequency, TF over GST control) | binding signal (ETS2): 1.23 fold enrichment (6-mer frequency, TF over GST control) | binding signal (SPDEF): 1.15 fold enrichment (6-mer frequency, TF over GST control) | binding signal (ETV7): 1.14 fold enrichment (6-mer frequency, TF over GST control) | binding signal (ELF5): 1.16 fold enrichment (6-mer frequency, TF over GST control) | binding signal (ETV3): 1.05 fold enrichment (6-mer frequency, TF over GST control) | binding signal (ETV6): 1.23 fold enrichment (6-mer frequency, TF over GST control)

ACCTTG
binding signal (ERF): 1.31 fold enrichment (6-mer frequency, TF over GST control) | binding signal (ETV3L): 1.23 fold enrichment (6-mer frequency, TF over GST control) | binding signal (ETS2): 1.27 fold enrichment (6-mer frequency, TF over GST control) | binding signal (SPDEF): 1.27 fold enrichment (6-mer frequency, TF over GST control) | binding signal (ETV7): 1.22 fold enrichment (6-mer frequency, TF over GST control) | binding signal (ELF5): 1.11 fold enrichment (6-mer frequency, TF over GST control) | binding signal (ETV3): 1.25 fold enrichment (6-mer frequency, TF over GST control) | binding signal (ETV6): 1.17 fold enrichment (6-mer frequency, TF over GST control)

TACGGA
binding signal (ERF): 1.28 fold enrichment (6-mer frequency, TF over GST control) | binding signal (ETV3L): 1.34 fold enrichment (6-mer frequency, TF over GST control) | binding signal (ETS2): 1.38 fold enrichment (6-mer frequency, TF over GST control) | binding signal (SPDEF): 1.47 fold enrichment (6-mer frequency, TF over GST control) | binding signal (ETV7): 1.18 fold enrichment (6-mer frequency, TF over GST control) | binding signal (ELF5): 1.51 fold enrichment (6-mer frequency, TF over GST control) | binding signal (ETV3): 1.43 fold enrichment (6-mer frequency, TF over GST control) | binding signal (ETV6): 1.39 fold enrichment (6-mer frequency, TF over GST control)

GCACTC
binding signal (ERF): 1.39 fold enrichment (6-mer frequency, TF over GST control) | binding signal (ETV3L): 1.33 fold enrichment (6-mer frequency, TF over GST control) | binding signal (ETS2): 1.23 fold enrichment (6-mer frequency, TF over GST control) | binding signal (SPDEF): 1.22 fold enrichment (6-mer frequency, TF over GST control) | binding signal (ETV7): 1.28 fold enrichment (6-mer frequency, TF over GST control) | binding signal (ELF5): 1.27 fold enrichment (6-mer frequency, TF over GST control) | binding signal (ETV3): 1.28 fold enrichment (6-mer frequency, TF over GST control) | binding signal (ETV6): 1.34 fold enrichment (6-mer frequency, TF over GST control)

AAACTG
binding signal (ERF): 1.03 fold enrichment (6-mer frequency, TF over GST control) | binding signal (ETV3L): 1.08 fold enrichment (6-mer frequency, TF over GST control) | binding signal (ETS2): 1.08 fold enrichment (6-mer frequency, TF over GST control) | binding signal (SPDEF): 1.02 fold enrichment (6-mer frequency, TF over GST control) | binding signal (ETV7): 1.13 fold enrichment (6-mer frequency, TF over GST control) | binding signal (ELF5): 1.1 fold enrichment (6-mer frequency, TF over GST control) | binding signal (ETV3): 1.07 fold enrichment (6-mer frequency, TF over GST control) | binding signal (ETV6): 1.12 fold enrichment (6-mer frequency, TF over GST control)

ACGACG
binding signal (ERF): 1.14 fold enrichment (6-mer frequency, TF over GST control) | binding signal (ETV3L): 1.08 fold enrichment (6-mer frequency, TF over GST control) | binding signal (ETS2): 1.12 fold enrichment (6-mer frequency, TF over GST control) | binding signal (SPDEF): 1.14 fold enrichment (6-mer frequency, TF over GST control) | binding signal (ETV7): 1.25 fold enrichment (6-mer frequency, TF over GST control) | binding signal (ELF5): 1.15 fold enrichment (6-mer frequency, TF over GST control) | binding signal (ETV3): 1.16 fold enrichment (6-mer frequency, TF over GST control) | binding signal (ETV6): 1.2 fold enrichment (6-mer frequency, TF over GST control)

TCCCTT
binding signal (ERF): 1.57 fold enrichment (6-mer frequency, TF over GST control) | binding signal (ETV3L): 1.64 fold enrichment (6-mer frequency, TF over GST control) | binding signal (ETS2): 1.67 fold enrichment (6-mer frequency, TF over GST control) | binding signal (SPDEF): 1.61 fold enrichment (6-mer frequency, TF over GST control) | binding signal (ETV7): 1.57 fold enrichment (6-mer frequency, TF over GST control) | binding signal (ELF5): 1.72 fold enrichment (6-mer frequency, TF over GST control) | binding signal (ETV3): 1.54 fold enrichment (6-mer frequency, TF over GST control) | binding signal (ETV6): 1.53 fold enrichment (6-mer frequency, TF over GST control)
